Source: PubChem (National Center for Advancing Translational Sciences (NCATS))
LASV entry inh = blocks Lassa virus binding to or entry into cells; Lassa virus pseudotype entry inhibition, cell reporter; Potency, µM (series often up to 37.9 µM), without a hit: top-dose activity change, negative = inhibition, hits mostly inhibitors; 1.2% of 300,000 active; AID 540256; calls by dose curve; tested in HEK293 cells; further: potency means the concentration at half of the fitted maximal effect; nearly all actives have a fitted effect of over 50% in size
Marburg entry inh = blocks Marburg virus binding to or entry into cells | Marburg virus pseudotyped entry inhibition, cell reporter | Potency, µM (highest dose often 37.8 µM), inactives show at the top dose activity change, negative = inhibition, hits mostly inhibitors | 1.8% of 300,000 active | AID 540276; calls by dose curve; tested in HEK293 cells; further: potency means the concentration at half of the fitted maximal effect
FMDV inh = foot and mouth disease virus antiviral activity; FMDV antiviral cell-based qHTS; Potency, µM (series often up to 57.9 µM), inactives show at the highest dose activity change, negative = inhibition, usual class: inhibitors; 1.2% of 410,000 active; AID 1159524; calls by dose curve; tested in HEK293T cells; further: read-out not given here; potency means the concentration at half of the fitted maximal effect; nearly all actives have a fitted effect of over 45% in size
HCMV inh = inhibitors of human cytomegalovirus | activity change, negative = inhibition, % at 57.5 µM | HFF cells, HCMV-luciferase reporter, 72 h; stronger effect = lower value | 4.5% of 410,000 active; in the data active means activity change below about -60%; inconclusive means no clear call, values can overlap the other calls; inactive means above about -39%
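Human foreskin fibroblasts infected with luciferase-reporter HCMV at MOI 1 PFU/cell, compounds at two doses. Luciferase measured 72 h post infection; normalized to buffer-only basal and Salinomycin (10uM) controls.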
Starred values were filed as active, the others as inactive; ? = inconclusive; nt = no result given; + = active, no number; [ ] = remark or other dose. This is a sample that favours compounds with a hit; in the whole collection about 6.2% have one here. On the % scale 0 is the no-effect control and ±100 the full control effect.

SMILES | LASV entry inh | Marburg entry inh | FMDV inh | HCMV inh
Cc1ccc(/C=N/n2c(C)nnc2C)s1 | -16.5% | 10.9% | -0.8% | 28.0
COc1ccc(CNc2ncnc3c2c(-c2ccccc2)cn3-c2cccc(C)c2)cc1 | 0.6%[46.1 µM] | nt | -26.6% | ?
COc1ccc(/C=C/CN2CCC(CO)(Cc3ccccc3Cl)CC2)cc1 | -11.7% | ? | -18.4% | -69.6*
O=C(NCc1ccco1)C1CCCN(S(=O)(=O)c2ccc(-n3cnnn3)cc2)C1 (configuration not stated) | 0.0% | -23.2% | -7.6% | -1.0
O=C(CN1C(=O)/C(=C/c2ccccc2)SC1=S)N1CCN(CCc2ccccn2)CC1 | ? | ? | -28.2% | -90.2*
COc1cc(N=c2ssnc2Cl)cc(OC)c1 | -6.5% | 7.3% | 39.8µM* | 32.8
CCOC(=O)c1c(C)[nH]c(CCC(=O)NCc2ccccc2C)c1C | -3.0%[46.1 µM] | nt | 5.2% | 39.9
Cc1ccccc1C1=Nn2c(nnc2-c2ccco2)SC1 | nt | nt | 2.8% | -24.7
COC(=O)C1=C(C)NC(=O)/C1=C\c1cc(C)n(-c2ccccc2)c1C | ? | 7.94µM* | 14.9% | -6.5
CN1CCN(CCNC(=O)Nc2ccccc2C(F)(F)F)CC1 | 8.5% | ? | -8.3% | 37.5
O=C(Nc1ncc([N+](=O)[O-])s1)c1cccc([N+](=O)[O-])c1 | nt | nt | -73.5% | -99.3*
FC(F)(F)c1ccccc1-c1cncnc1NCc1ccccc1 | nt | nt | -8.4% | nt
CN(CC(=O)NC1CCCCCCC1)S(=O)(=O)c1cccc2cccnc12 | nt | nt | -20.6% | -62.3*
OC1(c2ccccc2)C/C(=N\n2cnnc2)C=C1c1ccccc1 (configuration not stated) | -3.2% | 6.6% | nt | 60.6
Cc1ccc(NC(=S)NNC(=O)c2ccc(N3CCOCC3)c([N+](=O)[O-])c2)cc1C | -11.9% | 22.1% | -27.8% | 70.2
Cc1cccc2cc3c(N)c(C#N)sc3nc12 | -17.7% | ? | 10.6% | -63.5*
COc1cc([N+](=O)[O-])ccc1NC(=O)NCc1ccccn1 | nt | nt | 6.7% | -18.7
O=C(/C=C\Nc1ccccn1)c1ccccc1 | 2.51µM* | ? | -81.1% | 45.6
Cn1nnnc1SCC(=O)NC(=O)Cc1ccccc1 | 21.3% | 4.9% | -5.5% | -10.4
CCCc1nc2ccccc2c(C(=O)OCC(=O)Nc2cccc(S(=O)(=O)N3CCOCC3)c2)c1CC | 18.3µM* | ? | -1.0% | -0.4
COc1ccc(OC)c(N2CC(O)=C(c3nc4ccccc4s3)C2=N)c1 | ? | ? | 7.2% | -8.8
CCCCn1c(=N)n(CCOc2ccccc2OC)c2ccccc21 | ? | ? | ? | -70.5*
N#Cc1c(NC(=O)CSc2ncc(-c3ccccc3)n2CC2CCCO2)sc2c1CCCC2 (configuration not stated) | 7.3µM* | 5.17µM* | 0.0% | -61.8*
CCCOc1ccc(C(=O)Nc2ccc(S(=O)(=O)NC3=NCCCCC3)cc2)cc1 | -23.7% | ? | -26.1% | -61.7*
COc1ccc(NS(=O)(=O)c2cccc(C(=O)NNC(=O)c3ccccc3O)c2)cc1 | ? | -22.5%[46.1 µM] | 11.6% | -94.4*
SMILES | LASV entry inh | Marburg entry inh | FMDV inh | HCMV inh
CC(C)(C)c1ccc(C(=O)O/N=C(\N)c2ccccc2)cc1 | nt | nt | 0.708µM* | -93.9*
COCCNC(=O)C(c1ccc(C)cc1)N(C(=O)CCC(=O)Nc1ccccn1)c1ccc(F)cc1 (configuration not stated) | ? | ? | -12.3% | -0.5
c1ccc(-n2cnnc2SCc2cn3ccsc3n2)cc1 | 0.0% | ? | 29.2% | -11.2
CCOC(=O)C1=C(O)/C(=C\c2ccc(CNC(=O)C(=O)Nc3ccccc3)o2)N=C1C | -10.3% | 27.6% | 18.2% | -73.9*
Cn1c(=O)c([N+](=O)[O-])c(-n2ccnc2)c2ccccc21 | ? | ? | 31.6µM* | 41.4
Cn1c(=O)oc2cc(S(=O)(=O)N3CCC(C(=O)N4CCN(c5cccc(Cl)c5)CC4)CC3)ccc21 | -10.6%[46.1 µM] | ? | ? | -11.3
COc1ccc(C2=CC(c3ccccc3F)n3ncc(C(=O)Nc4ccc(C)cc4)c3N2)cc1 (configuration not stated) | -8.5%[46.1 µM] | nt | -18.1% | -11.4
COc1ccc2c3c1OC1C(=O)CC[C@@]4(O)[C@@H](C2)N(C)CC[C@]314 (some centres not stated) | nt | nt | ? | -80.1*
COc1ccc2[nH]cc(C(=O)C(=O)N3CCCCC3)c2c1 | nt | nt | -18.7% | -12.9
O=C(c1ccc(Cl)c(S(=O)(=O)N2CCCCCC2)c1)N1CCN(c2ccccn2)CC1 | ? | ? | 28.2µM* | -81.2*
CC(=O)Nc1sc2c(c1CN1CCCC1)CCCC2 | -16.1% | ? | -18.2% | 8.5
O=C(CCc1c[nH]c2ccccc12)N1CCN(c2ccc(O)cc2)CC1 | ? | ? | 17.3% | -64.6*
CCN(CC)S(=O)(=O)c1cccc(NC(=O)CSc2nc3ccccc3[nH]2)c1 | -22.1%[46.1 µM] | ? | ? | ?
O=C(CCS(=O)(=O)c1ccccc1)Nc1ccc(-c2nc3ccccc3s2)cc1 | ? | 14.1µM* | 16.4% | -20.7
COc1ccccc1C(=O)Nc1nc(-c2ccc3c(c2)OCCO3)cs1 | nt | nt | -1.9% | -63.4*
O=C1CC(C(=O)N2CCN(c3ccccc3Cl)CC2)CN1Cc1ccccc1 (configuration not stated) | nt | nt | -2.0% | 69.9
C/C(=N/NC(=O)CNC(=O)COc1cccc(C)c1)c1ccco1 | -0.6% | ? | 1.5% | 0.6
O=C(NCCc1ccccc1)c1cc(=O)[nH]c2ccccc12 | -26.8%[46.1 µM] | 10.2%[46.1 µM] | 3.6% | -60.5*
CCN(CC)S(=O)(=O)c1cccc(C(=O)Nc2ccc(S(=O)(=O)NC3=NCCCCC3)cc2)c1 | -9.6%[46.1 µM] | -27.5% | ? | -62.1*
O=C(O)C1CN(C(=O)c2ccccc2)c2cc(Cl)ccc2O1 (configuration not stated) | 2.8%[46.1 µM] | ? | -10.0% | 15.5
Cn1c(SCC(=O)Nc2ccc3c(c2)OCCO3)nnc1-c1ccco1 | 12.1% | 3.3% | -22.6% | 3.1
COc1ccc(S(=O)(=O)NCC(=O)N(CC(=O)NCC2CCCO2)c2ccccc2C)cc1 (configuration not stated) | -12.8% | -3.3% | -13.6% | 22.8
Cc1nc(N2CCOCC2)nc(N2CCCCC2C)c1[N+](=O)[O-] (configuration not stated) | nt | nt | -23.9% | 4.5
CCCCCCN1C[C@H](n2cc(-c3ccc(F)cc3)nn2)[C@@H](O)C[C@@H]1c1ccc(OC)cc1 | nt | nt | -7.9% | -8.1
C=CCn1c(O)c(N=NC(=S)Nc2cccc(OC)c2)c2ccccc21 | ? | ? | -14.7% | -75.9*
CCOCCCn1c(SCc2nc3ccccc3s2)nc2ccccc2c1=O | ? | 7.08µM* | 0.0% | -78.4*
Cc1nc(C)c(C(=O)N(c2ccccc2F)C(C(=O)NCC2CCCO2)c2ccccc2)s1 (configuration not stated) | ? | -6.0%[46.1 µM] | -3.5% | -2.1
Cc1cccc(S(=O)(=O)NC(=O)C2(C)CCN2C(=O)c2ccc(C3CCCCC3)cc2)c1 (configuration not stated) | nt | nt | -20.3% | 1.9
CCOc1cc(C(=O)N/N=C/c2ccsc2)cc(OCC)c1OCC | ? | ? | 1.6% | 13.9
